Some test systems named below: OVCAR-8 ovarian; OVCAR-5 ovarian; SK-OV-3 ovarian; IGROV1 ovarian; OVCAR-3 ovarian; HS 578T breast; NCI/ADR-RES ovarian; T-47D breast; BT-549 breast; MDA-MB-435 melanoma; SW-620 colon; MCF7 breast; HCT-116 colon; HCC-2998 colon; KM12 colon; OVCAR-4 ovarian.
Common to all, as to experiment: NCI-60 one-dose screen, 48 h (100 = growth as untreated, 0 = no growth, -100 = all killed)
What all share (details): 10 µM unless noted

About 83,000 compounds went through this panel and 20% of them were active in at least one assay; those are over-represented in the sample as a whole.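 Step 1: grow cells in 96-well plates. Step 2: add test compound at a single concentration. Step 3: incubate 48 h. Step 4: record percent growth.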 Values without a mark were called inactive. Activity calls are given as the source filed them. How the source made its calls: active means growth percent below 10; inactive means the rest.

On to `Cc1ccc(C(O)C2=CC(=O)c3ccccc3C2=O)cc1` (stereo not given), for which the growth in the assay with OVCAR-8 ovarian was 91.3%; in the assay on OVCAR-5 ovarian, 95.4%; in the assay with SK-OV-3 ovarian, 105%; in the assay on IGROV1 ovarian, 89.6%; with OVCAR-3 ovarian it was 93.3%; in the assay on HS 578T breast, 104%. The growth in the assay on NCI/ADR-RES ovarian is 96.4%; in the assay on T-47D breast, 76.5%; in the assay on BT-549 breast, 63.1%; in the assay with MDA-MB-435 melanoma it was 102%; in the assay on SW-620 colon, 95%; in the assay with MCF7 breast, 87.1%. Also, the growth in the assay with HCT-116 colon is 91.7%; with HCC-2998 colon, 101%; with KM12 colon, 96%.
As to `O=C(NCCCO)c1cc(Cl)ccc1O`, the growth in the assay with OVCAR-8 ovarian is 17.8%; in the assay with OVCAR-5 ovarian, 45%; in the assay on SK-OV-3 ovarian, 40.6%; with IGROV1 ovarian, 28.1%; in the assay on OVCAR-3 ovarian, -14.9% (active); in the assay on HS 578T breast, 19.3%. Further, the growth was 95.8% with NCI/ADR-RES ovarian; 30% with T-47D breast; 19.2% with BT-549 breast; 23.1% in the assay on SW-620 colon; 18.9% in the assay on MCF7 breast; 10.9% in the assay on HCT-116 colon. The growth in the assay with HCC-2998 colon was 21.4%; in the assay with KM12 colon, 14.5%.
For the compound `Cc1nn(-c2ccccc2)c2nc3c(nc12)C(=O)CCC3`, the growth was 104% in the assay with OVCAR-5 ovarian; 81.4% in the assay with OVCAR-4 ovarian; 99.7% in the assay on SK-OV-3 ovarian; 96.6% in the assay on IGROV1 ovarian; 98.8% in the assay on OVCAR-3 ovarian; 97.1% with HS 578T breast. The growth in the assay with NCI/ADR-RES ovarian is 94.8%; in the assay with T-47D breast, 79.2%; with BT-549 breast, 90.9%; with MDA-MB-435 melanoma it was 98.1%; in the assay on SW-620 colon it was 105%; in the assay on MCF7 breast, 84.9%. In addition, the figures for the growth in the assay on HCT-116 colon and with HCC-2998 colon were 91.6% and 92%, respectively.
`COc1ccc(C(=O)/C=C/c2c(Cl)nc3c(c(C)nn3-c3ccccc3)c2-c2ccc(Br)cc2)cc1`: the growth in the assay with OVCAR-5 ovarian was 99.6%; in the assay on OVCAR-4 ovarian it was 107%; with SK-OV-3 ovarian, 97.3%; in the assay on IGROV1 ovarian it was 116%; in the assay on OVCAR-3 ovarian it was 115%; with NCI/ADR-RES ovarian it was 108%. Moreover, the growth was 100% in the assay with T-47D breast; 97.5% with BT-549 breast; 107% in the assay on MDA-MB-435 melanoma; 110% with SW-620 colon; 102% with HCT-116 colon; 114% in the assay on HCC-2998 colon.
Turning to `O=C(OCCBr)c1ccc(Cl)c([N+](=O)[O-])c1`, the growth with OVCAR-8 ovarian was 102%; with OVCAR-5 ovarian, 108%; in the assay with SK-OV-3 ovarian it was 79.4%; with IGROV1 ovarian, 102%; with OVCAR-3 ovarian, -21.3% (active); with HS 578T breast, -29.9% (active). The growth was 113% in the assay on NCI/ADR-RES ovarian; -57.2% (active) with T-47D breast; 107% with BT-549 breast; 103% with SW-620 colon; 44.7% in the assay with MCF7 breast; 92.4% in the assay on HCT-116 colon. Also, the figures for the growth with HCC-2998 colon and with KM12 colon were 42.9% and 63.1%, respectively.
As to `CC(C)(C)c1cc(O)c(O)c(C(C)(C)C)c1`, the growth in the assay with OVCAR-8 ovarian was 39.8%; in the assay with OVCAR-5 ovarian, 55.3%; with SK-OV-3 ovarian, 67%; in the assay with IGROV1 ovarian, 49.9%; with OVCAR-3 ovarian, 20.9%; in the assay on HS 578T breast it was 43.6%. Moreover, the growth was 51.9% in the assay on NCI/ADR-RES ovarian; 12.8% in the assay with T-47D breast; 61.2% in the assay on BT-549 breast; 19.3% in the assay with SW-620 colon; 36.3% in the assay with MCF7 breast; 15.8% in the assay on HCT-116 colon. In addition, the growth in the assay on HCC-2998 colon was 59.5%; in the assay on KM12 colon it was 48.1%.
Take `Cc1nn(-c2ccccc2)c(Cl)c1C(CC(=O)c1ccc(Cl)cc1)CC(=O)c1ccc(Cl)cc1`: the growth in the assay with OVCAR-5 ovarian is 93.8%; with OVCAR-4 ovarian it was 97.8%; with SK-OV-3 ovarian, 91.8%; with IGROV1 ovarian it was 101%; in the assay with OVCAR-3 ovarian it was 91.7%; in the assay on HS 578T breast it was 97.3%. Further, the growth in the assay with NCI/ADR-RES ovarian was 90.2%; in the assay on T-47D breast, 85.8%; in the assay with BT-549 breast, 85.6%; in the assay on MDA-MB-435 melanoma, 90.9%; in the assay on SW-620 colon, 96.4%; with MCF7 breast, 92.7%. In addition, the growth with HCT-116 colon was 75.4%; in the assay with HCC-2998 colon it was 99.1%; in the assay on KM12 colon, 86.1%.
For `CCc1ccc(CCN2C(=O)c3ccccc3C2=O)nc1`, the growth is 102% in the assay with OVCAR-8 ovarian; 129% in the assay with OVCAR-5 ovarian; 101% in the assay with OVCAR-4 ovarian; 98.1% with SK-OV-3 ovarian; 119% in the assay on HS 578T breast; 128% in the assay on NCI/ADR-RES ovarian. Also, the growth was 94.8% with T-47D breast; 116% in the assay on BT-549 breast; 98.9% in the assay on MDA-MB-435 melanoma; 107% with SW-620 colon; 89.5% in the assay on MCF7 breast; 109% with HCT-116 colon. In addition, the growth in the assay with KM12 colon was 103%.
For the compound `Cc1nn(-c2ccc(Br)cc2)c2nc3c(nc12)C(=O)C(=O)c1ccccc1-3`, the growth was 100% with OVCAR-5 ovarian; 88.3% in the assay with OVCAR-4 ovarian; 93.6% in the assay on SK-OV-3 ovarian; 81.9% in the assay with IGROV1 ovarian; 101% in the assay with OVCAR-3 ovarian; 105% with HS 578T breast. Besides, the growth in the assay on NCI/ADR-RES ovarian is 86.4%; in the assay with T-47D breast, 91.2%; in the assay with BT-549 breast, 94.7%; in the assay on MDA-MB-435 melanoma, 110%; in the assay with SW-620 colon it was 93.5%; in the assay with MCF7 breast, 67.3%. The growth in the assay on HCT-116 colon was 86.3%; in the assay with HCC-2998 colon, 93%; with KM12 colon it was 103%.
For the compound `Cc1nn(-c2ccc(Cl)cc2)c2nc3c(nc12)c(=O)oc1ccccc13`, the growth in the assay with OVCAR-5 ovarian was 98%; in the assay with OVCAR-4 ovarian, 113%; with SK-OV-3 ovarian, 107%; in the assay with IGROV1 ovarian, 119%; with OVCAR-3 ovarian it was 118%; in the assay with NCI/ADR-RES ovarian, 102%. Moreover, the growth in the assay with T-47D breast is 111%; in the assay on BT-549 breast, 89.8%; in the assay with MDA-MB-435 melanoma it was 106%; with SW-620 colon, 104%; in the assay with MCF7 breast, 99.1%; in the assay with HCT-116 colon it was 105%. In addition, the growth was 98.2% in the assay on HCC-2998 colon and 112% with KM12 colon.

For the origin of these results see PubChem BioAssay (NCI).
